From PubChem BioAssay come the findings set out here.

Calls of active or inactive are those of the source.

The subject of assay [1] is PRMT1 (protein arginine N-methyltransferase 1). Put plainly: small molecules binding arginine methyltransferase PRMT1 – biochemical, small-molecule microarray, 635 nm fluorescence, primary screen (AID 1088).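 Also: binding of Prmt1 protein to compounds spotted on small-molecule microarray slides.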 The following applies: higher = more signal.
Assay [2] in a line: growth effects on S. cerevisiae YJM789 – YJM789 clinical isolate, OD600, 24 h, basal, primary screen (AID 1089).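 Also: growth of clinical yeast isolate S. cerevisiae YJM 789 seeded 1000 cells per well; test concentration not given here.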 As to conditions: higher = more signal, called active from +8 up or from −8 down.
Assay [3] in a line: S. pombe growth modifiers, basal conditions – strain 972, OD600, 24 h, no modulator, primary screen (AID 1090).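 Also: basal condition with compound alone and no growth modifier present; test concentration not given here.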 The following applies: S. pombe 972 growth, higher = more signal, called active from +8 up or from −8 down.
A short description of assay [4]: budding yeast growth modifiers under rapamycin – strain BY4716, OD600, 96 h, primary screen (AID 1091). Also: test concentration not given here. As to conditions: S. cerevisiae BY4716 + rapamycin, higher = more signal, called active from +8 up or from −8 down.
For assay [5], the target named is Torsin-1A-interacting protein 2 (Homo sapiens) (UniProt Q8NFQ8). Description: small molecules binding lysate-expressed LULL1 – cell lysate, human LULL1 lysate, 635/667 nm fluorescence, primary screen (AID 1092).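 Also: probe is lysate of COS7 cells overexpressing human LULL1; score merges per-feature 667 nm fluorescence with signal-to-noise.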 The following applies: small-molecule microarray, hLULL1 lysate binding, 635 nm fluorescence; higher = more signal.
Assay [6] can be described thus: optical density change of DRC41 E. coli – strain DRC41, OD650, 24 h, E. coli filamentation project, primary screen (AID 1093).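 Also: MC1000 strain lacking acrAB efflux and sulA so SOS filamentation is blocked; test concentration not given here.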 As to conditions: E. coli DRC41 growth, higher = more signal, called active from +8 up or from −8 down.
Assay [7] is described as follows: probe aLefty2 binding to arrayed compounds – biochemical, biotinylated probe, 635/667 nm fluorescence, primary screen (AID 1094).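 Also: score merges spot fluorescence near 667 nm with spot signal-to-noise ratio.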 As to conditions: small-molecule microarray, higher = more signal.
Assay [8] concerns Noggin (protein binding on small-molecule microarray). Description: small molecules binding Noggin protein – biochemical, 635/667 nm fluorescence, primary screen (AID 1095).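 Also: score merges 667 nm feature fluorescence with signal to noise over triplicate slides.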 As to conditions: 635 nm fluorescence, higher = more signal.
Assay [9] has as its target Neurogenic locus notch homolog protein 3 (Homo sapiens) (UniProt Q9UM47). Put plainly: small molecules binding NOTCH3 protein – biochemical, 635/667 nm fluorescence, primary screen (AID 1096). The following applies: small-molecule microarray, 635 nm fluorescence, higher = more signal.
A short description of assay [10]: probe aEGFR binding to arrayed compounds – biochemical, biotinylated probe, 635/667 nm fluorescence, primary screen (AID 1097).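 Also: probe is a biotinylated anti-EGFR antibody binding compounds printed on slides; score combines fluorescence near 667 nm and signal to noise of each spot.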 As to conditions: small-molecule microarray, higher = more signal.

Chain of Neurogenic locus notch homolog protein 3 (Homo sapiens) (Q9UM47 whole entry, looked up): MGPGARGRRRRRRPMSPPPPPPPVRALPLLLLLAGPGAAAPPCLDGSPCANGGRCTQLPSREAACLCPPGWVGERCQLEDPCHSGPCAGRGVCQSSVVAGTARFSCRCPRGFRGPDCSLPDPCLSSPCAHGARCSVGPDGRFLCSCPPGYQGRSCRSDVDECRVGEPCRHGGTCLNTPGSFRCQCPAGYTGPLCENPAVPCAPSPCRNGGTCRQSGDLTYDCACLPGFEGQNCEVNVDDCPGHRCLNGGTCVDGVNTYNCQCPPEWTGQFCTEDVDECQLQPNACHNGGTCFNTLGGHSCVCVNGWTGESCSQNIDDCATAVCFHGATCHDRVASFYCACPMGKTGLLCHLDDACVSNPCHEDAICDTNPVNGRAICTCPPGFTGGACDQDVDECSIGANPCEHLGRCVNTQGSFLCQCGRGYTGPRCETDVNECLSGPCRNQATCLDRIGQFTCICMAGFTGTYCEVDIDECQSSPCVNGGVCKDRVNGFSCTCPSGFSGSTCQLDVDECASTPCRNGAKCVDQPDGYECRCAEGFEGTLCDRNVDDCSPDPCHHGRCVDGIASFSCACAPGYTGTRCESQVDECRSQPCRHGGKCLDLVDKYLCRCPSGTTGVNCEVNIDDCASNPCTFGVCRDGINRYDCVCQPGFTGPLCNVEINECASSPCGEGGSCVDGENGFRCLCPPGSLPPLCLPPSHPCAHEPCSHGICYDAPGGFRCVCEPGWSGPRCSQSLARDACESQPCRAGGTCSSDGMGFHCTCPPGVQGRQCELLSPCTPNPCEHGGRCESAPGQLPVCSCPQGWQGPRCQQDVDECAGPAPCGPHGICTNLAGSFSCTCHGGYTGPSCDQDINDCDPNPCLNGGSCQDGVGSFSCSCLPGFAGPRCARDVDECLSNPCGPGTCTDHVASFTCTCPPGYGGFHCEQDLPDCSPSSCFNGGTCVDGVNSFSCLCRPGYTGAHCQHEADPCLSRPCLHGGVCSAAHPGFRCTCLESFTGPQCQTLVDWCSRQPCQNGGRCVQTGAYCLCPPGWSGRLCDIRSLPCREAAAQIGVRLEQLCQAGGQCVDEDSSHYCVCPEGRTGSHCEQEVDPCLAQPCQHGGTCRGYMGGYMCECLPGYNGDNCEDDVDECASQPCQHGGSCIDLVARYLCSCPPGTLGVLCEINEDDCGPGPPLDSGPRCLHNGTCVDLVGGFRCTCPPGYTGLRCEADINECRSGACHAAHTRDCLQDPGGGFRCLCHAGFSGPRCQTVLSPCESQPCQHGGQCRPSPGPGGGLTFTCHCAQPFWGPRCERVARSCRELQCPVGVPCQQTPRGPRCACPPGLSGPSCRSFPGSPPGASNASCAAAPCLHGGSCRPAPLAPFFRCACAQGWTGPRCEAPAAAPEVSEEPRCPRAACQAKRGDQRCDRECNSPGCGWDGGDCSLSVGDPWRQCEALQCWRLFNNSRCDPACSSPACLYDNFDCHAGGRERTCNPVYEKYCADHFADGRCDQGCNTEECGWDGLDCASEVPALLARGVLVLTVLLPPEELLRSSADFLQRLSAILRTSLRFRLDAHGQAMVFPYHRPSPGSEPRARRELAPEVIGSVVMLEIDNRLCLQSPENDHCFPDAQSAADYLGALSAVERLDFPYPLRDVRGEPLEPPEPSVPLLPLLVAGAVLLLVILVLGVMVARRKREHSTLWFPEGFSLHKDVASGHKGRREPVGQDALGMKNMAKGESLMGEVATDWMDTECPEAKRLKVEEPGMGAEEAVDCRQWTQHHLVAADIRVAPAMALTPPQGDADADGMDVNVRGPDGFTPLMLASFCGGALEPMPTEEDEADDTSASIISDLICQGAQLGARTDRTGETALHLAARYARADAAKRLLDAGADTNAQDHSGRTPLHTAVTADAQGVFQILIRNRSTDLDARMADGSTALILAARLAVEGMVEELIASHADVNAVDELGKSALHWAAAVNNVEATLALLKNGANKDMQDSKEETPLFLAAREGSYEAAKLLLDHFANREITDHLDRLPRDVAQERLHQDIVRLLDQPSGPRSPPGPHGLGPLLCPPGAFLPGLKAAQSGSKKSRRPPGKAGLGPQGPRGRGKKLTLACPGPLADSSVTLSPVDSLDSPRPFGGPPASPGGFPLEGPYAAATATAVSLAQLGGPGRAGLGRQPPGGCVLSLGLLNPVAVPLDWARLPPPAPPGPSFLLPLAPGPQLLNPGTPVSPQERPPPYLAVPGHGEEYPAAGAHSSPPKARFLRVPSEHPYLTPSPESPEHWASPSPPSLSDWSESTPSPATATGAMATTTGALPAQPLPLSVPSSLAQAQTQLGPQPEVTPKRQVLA
Chain of Torsin-1A-interacting protein 2 (Homo sapiens) (Q8NFQ8 whole entry, looked up): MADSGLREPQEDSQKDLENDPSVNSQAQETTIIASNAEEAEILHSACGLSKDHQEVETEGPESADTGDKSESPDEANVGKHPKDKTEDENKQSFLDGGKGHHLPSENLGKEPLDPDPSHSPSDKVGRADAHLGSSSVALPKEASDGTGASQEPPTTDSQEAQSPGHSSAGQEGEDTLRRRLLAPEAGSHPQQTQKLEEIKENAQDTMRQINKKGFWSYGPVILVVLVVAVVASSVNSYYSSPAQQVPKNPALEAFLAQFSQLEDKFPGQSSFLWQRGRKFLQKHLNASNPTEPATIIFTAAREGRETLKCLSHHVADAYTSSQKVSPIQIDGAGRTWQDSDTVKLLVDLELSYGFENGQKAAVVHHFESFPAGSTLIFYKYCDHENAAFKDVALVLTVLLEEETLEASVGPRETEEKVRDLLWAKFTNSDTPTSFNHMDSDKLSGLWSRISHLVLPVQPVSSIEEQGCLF

With `CN(C)CCCC[C@@H]1NC(=O)[C@H]2C[C@@H](C(=O)NCCCCCCNC(=O)CS)[C@@H](c3ccc(O)cc3)N2C1=O`, the composite z-score is 1.17 in assay [1]; 3.31 in [5]; -0.0785 in [7]; 1.58 in [8]; 0.196 in assay [9]; -0.173 in [10]. The z-score is -1.22 (inactive) in [2], -0.225 (inactive) in assay [3], -0.342 (inactive) in assay [4] and 0.937 (inactive) in [6].

Take `[N-]=[N+]=NCc1ccccc1[C@H]1OC(c2ccc(OCCCO)cc2)=N[C@@]1(Cc1ccccc1N=[N+]=[N-])C(=O)N1CCCCC1`: the composite z-score in assay [1] was 1.53; in assay [5], 3.44; in assay [7], 0.352; in assay [8], 0.667; in assay [9], 1.12; in assay [10], 0.23. Further, the z-score in assay [2] is 0.401 (inactive); in assay [3], 0.763 (inactive); in assay [4] it was 2.23 (inactive); in [6] it was 0.203 (inactive).

On to `COCCOC(=O)N1C(=O)[C@@]2(c3cc(C#CC4(O)CCCCCC4)ccc31)[C@H](C(=O)N1CCN(c3ncccn3)CC1)[C@H]1C(=O)O[C@H](c3ccccc3)[C@H](c3ccccc3)N1[C@@H]2c1ccc(O)cc1`, for which the composite z-score in assay [1] is 1.47; in assay [5] it was 2.54; in assay [7] it was -0.172; in assay [8], 0.287; in [9] it was 0.546; in assay [10] it was -0.158. Also, the z-score in assay [2] is 1.79 (inactive); in [3], -0.885 (inactive); in assay [4], 2.83 (inactive); in assay [6], 1.31 (inactive).

In the case of `CCOC(=O)C1=CC[C@@H](c2ccc(N(CC)CC)cc2)N(S(=O)(=O)c2ccc(C)cc2)[C@H]1c1ccc([N+](=O)[O-])cc1`, the composite z-score is 0.554 in assay [1]; 2.29 in [5]; 0.415 in [7]; -0.796 in assay [8]; 0.206 in assay [9]; -0.0688 in [10]. The z-score in assay [2] is -0.673 (inactive); in assay [3], 0.0534 (inactive); in assay [4] it was 2.76 (inactive); in [6] it was -0.532 (inactive).

Turning to `C=CCOC(=O)[C@H]1[C@@H]2C(=O)O[C@@H](c3ccccc3)[C@@H](c3ccccc3)N2[C@@H](c2ccc(OCCOC(=O)[C@H]3C[C@H]4C(=O)N[C@@H](CCCCN(C)C)C(=O)N4[C@H]3c3ccc(O)cc3)cc2)[C@]12C(=O)Nc1ccccc12`, the composite z-score in assay [1] amounted to 1.54; in assay [5] it was 2.49; in assay [7], 0.155; in assay [8], 1.83; in assay [9], 1.06; in assay [10], 0.0088. For the same compound, the z-score is -0.0535 (inactive) in assay [2], -1.03 (inactive) in assay [3], -0.713 (inactive) in [4] and -0.296 (inactive) in assay [6].

Consider `COC(=O)c1c(CC[C@@H](CO)NC(=O)N[C@@H](C)Cn2cc(C3(O)CCCC3)nn2)oc(C(C)=O)c1C(=O)OC`, for which the composite z-score is 0.913 in assay [1]; 2 in [5]; -0.0126 in assay [7]; 0.555 in assay [8]; 0.634 in assay [9]; -0.0237 in assay [10]. Besides, the z-score in assay [2] was 0.009 (inactive); in assay [3], -1.03 (inactive); in assay [4] it was -0.117 (inactive); in assay [6], -0.159 (inactive).

Turning to `CN(C)CCCCCCNC(=O)[C@@H]1C[C@@H]2C(=O)NCC(=O)N2[C@@H]1c1ccc(O)cc1`, the composite z-score in assay [1] is 1.53; in assay [5], 2.72; in assay [7], -0.16; in [8], 1.47; in assay [9], 1.04; in [10], -0.0304. The z-score in [2] was -1.2 (inactive); in assay [3] it was -0.639 (inactive); in assay [4], -0.296 (inactive); in assay [6], -0.427 (inactive).

As for `O=C1O[C@H](c2ccccc2)[C@H](c2ccccc2)N2[C@H]1[C@@H](C(=O)N1CCCCCCC1)[C@]1(C(=O)Nc3ccc(C#CCCO)cc31)[C@H]2c1ccc(OCCO)cc1`, the composite z-score in assay [1] was found to be 1.56; in [5], 5.06; in assay [7], 1.6; in assay [8] it was 2.36; in [9], 1.01; in [10], 1.28. In addition, the z-score in assay [2] is 1.55 (inactive); in assay [3] it was -0.0863 (inactive); in assay [4], 3.73 (inactive); in assay [6], 0.669 (inactive).

In the case of `COc1ccc(C#Cc2ccc3c(c2)[C@]2(C(=O)N3)[C@H](c3ccc(OCCO)cc3)N3[C@H](c4ccccc4)[C@H](c4ccccc4)OC(=O)[C@H]3[C@@H]2C(=O)N2CCN(c3ncccn3)CC2)cc1`, the composite z-score was 0.61 in assay [1]; 1.51 in assay [5]; -0.105 in assay [7]; 0.346 in assay [8]; 0.824 in assay [9]; -0.0928 in assay [10]. The z-score in assay [2] was 1.86 (inactive); in [3], 1.23 (inactive); in [4] it was 4.94 (inactive); in assay [6], 2.6 (inactive).

On to `COC(=O)C(CC#Cc1ccc2c(c1)[C@]1(C(=O)N2)[C@H](c2ccc(O)cc2)N2[C@H](c3ccccc3)[C@H](c3ccccc3)OC(=O)[C@H]2[C@@H]1C(=O)O)C(=O)OC`, for which the composite z-score in assay [1] is 0.439; in assay [5], 2.96; in [7], -0.166; in assay [8], 0.307; in [9], 0.64; in [10] it was -0.0152. Also, the z-score in [2] is 1.22 (inactive); in assay [3], -0.489 (inactive); in assay [4], -0.922 (inactive); in [6], -1.28 (inactive).

`O=C1NC(=O)C2C1C=CC(C(O)CCc1ccccc1)N2Nc1ccccn1` (stereo not given): the composite z-score in assay [1] is 0.509; in [5], 1.51; in [7], -0.0719; in assay [8], 0.103; in assay [9] it was 0.312; in [10] it was -0.0659. For the same compound, the z-score was -0.974 (inactive) in assay [2], 1.51 (inactive) in assay [3], -0.312 (inactive) in assay [4] and -0.581 (inactive) in [6].

For `C[N+](C)(C)CCCC[C@@H]1NC(=O)[C@@H]2C[C@H](C(=O)NCCCCCNC(=O)CS)[C@H](c3cccc(OCCO)c3)N2C1=O`, the composite z-score is 0.749 in assay [1]; 0.743 in [5]; 0.115 in assay [7]; 0.505 in assay [8]; -0.296 in assay [9]; 0.0338 in [10]. Also, the z-score in assay [2] is 0.539 (inactive); in assay [3] it was -0.879 (inactive); in assay [4] it was 0.378 (inactive); in assay [6], 0.906 (inactive).
